ChEMBL document CHEMBL3988442, “University of Dundee, Small-Polar-MMV Screening Library” (2021)
The whole screen tested about 48,000 compounds, of which about 13,000 (27%) showed an effect of 50% or more. This is one part of the list.

Each compound was assayed on Wolbachia pipientis (assay: Anti-Wolbachia Cell-Based Screen). Details: 5 µM.
Assay type: functional
Set-up: scale not given: in the data most compounds retested in dose-response had high values

Going from `CC(C(=O)N1CCCC1)N1CCCN(C(=O)Oc2ccccc2)CC1` (stereo not given) to `CC(=O)C1(c2ccccc2)CCN(C(=O)CC2CNCCO2)CC1` (stereo not given), the “Percent Effect” value falls from 21.65% to 5.115%.

Compared with `Cc1noc(C)c1CN1C(=O)[C@H]2CC[C@@H]1CN(Cc1nccs1)C2`, `C[C@@H]1C[C@@H]2CCN(Cc3nccs3)C[C@H]2O1` is lower in “Percent Effect” value: -3.876% for the first, -21.98% for the second.

Going from `FC1(F)CCNCC12CCN(c1ccccn1)C2` (stereo not given) to `Fc1cccc(CN2CCC3(CCN3c3ncccn3)C2)c1.O=C(O)C(F)(F)F` (stereo not given), the “Percent Effect” value rises from -2.564% to 74.85%.

First: Cc1nc(NCc2ccco2)nc2c1COCC21CCNC1.O=C(O)C(F)(F)F (stereo not given)
Second: Cc1csc([C@H]2C[C@H]3CN(Cc4cc(C)on4)CC[C@@H]3O2)n1.O=C(O)C(F)(F)F
The “Percent Effect” value of the first is lower: -14.58% for the first, 122.4% for the second.

First: N#Cc1ccc(NCCc2n[nH]c(=O)[nH]2)cc1Cl
Second: CN(CCc1ccc(F)cc1)Cc1nc2c(cnn2C)c(=O)[nH]1
The “Percent Effect” value of the first is lower: -5.304% for the first, 17.64% for the second.

First: CC(C)N(C)Cc1cncc2c1CCN(C1CCOCC1)C2.Cl.Cl.Cl
Second: CN(C)Cc1cncc2c1CCN(C1CCOCC1)C2.Cl.Cl.Cl
The “Percent Effect” value of the first is higher: 97.34% for the first, 89.69% for the second.

Compared with `CSc1ncc(CN2C[C@H]3CC[C@@H]2CN(C2CCOCC2)C3)cn1`, `O=C(C1CCOCC1)N1C[C@H]2CC[C@@H]1CN(Cc1ccncc1)C2` is higher in “Percent Effect” value: -8.939% for the first, 9.375% for the second.

Compared with `O=C1[C@H]2CN(C3CCOCC3)C[C@H]2CN1Cc1cccnc1`, `CC(C)OC(=O)N1C[C@H]2CC[C@@H]1CN(Cc1cccnc1)C2` is lower in “Percent Effect” value: -4.896% for the first, -10.82% for the second.

Going from `COc1cccc(CC(C)NC(=O)NCCNC(C)=O)c1` (stereo not given) to `CCC(CC)NCC(C)Oc1cccnc1` (stereo not given), the “Percent Effect” value rises from -2.176% to 18.13%.

First: Cc1cc(C)c(CNc2ncnc3c2cnn3C)c(=O)[nH]1
Second: CN(CCc1ccccc1)Cc1nc2c(cnn2C)c(=O)[nH]1
The “Percent Effect” value of the first is lower: -6.133% for the first, 101% for the second.

Compared with `COc1c(CNCCc2c[nH]c3cc(F)ccc23)c(C)nn1C`, `COc1c(CNCCc2c[nH]c3cc(F)ccc23)c(C(C)C)nn1C` is lower in “Percent Effect” value: 86.39% for the first, 79.98% for the second.

Compared with `CC(C)(C)c1n[nH]c(C2CN(CC3CCC3)CCO2)n1` (stereo not given), `CN1CCC(c2cncc(N(C)C)n2)CC1` is higher in “Percent Effect” value: 7.516% for the first, 94.73% for the second.

First: O=C1CCCN1CCN1CC=C(c2cnn(C3CCS(=O)(=O)C3)c2)CC1 (stereo not given)
Second: COc1ccccc1OCCCN1CC=C(c2cnn(C)c2)CC1
The “Percent Effect” value of the first is lower: -11.25% for the first, 5.6% for the second.

Going from `O=C(c1ccccc1)N1CCOC2CNCC[C@H]21` (stereo not given in full) to `O=C(c1ccccc1)N1CCO[C@@H]2CNC[C@@H]21`, the “Percent Effect” value falls from 121.8% to 106.9%.

First: Cl.Cl.c1cc(CN2CCO[C@@H]3CNC[C@@H]32)cs1
Second: c1cc(CN2CCO[C@@H]3CNC[C@@H]32)co1
The “Percent Effect” value of the first is higher: -7.592% for the first, -20.72% for the second.

First: O=C(C1CCC1)N1CCO[C@@H]2CNC[C@@H]21
Second: O=C(C1CCCC1)N1CCO[C@@H]2CNC[C@@H]21
The “Percent Effect” value of the first is higher: 7.79% for the first, -1.725% for the second.

First: CC[C@H]1CN2CC[C@H]1C[C@@H]2CNC(=O)c1ccco1
Second: CN1CCN(C[C@H]2CN3CC[C@H]2C[C@@H]3CNC(=O)c2ccco2)CC1
The “Percent Effect” value of the first is lower: -12.57% for the first, -8.219% for the second.

First: N#Cc1cccc(CN2CCO[C@@H]3CNC[C@@H]32)c1
Second: Cl.Cl.c1ccc(CN2CCOC3CNCC[C@H]32)cc1 (stereo not given in full)
The “Percent Effect” value of the first is higher: -0.4846% for the first, -10.82% for the second.

Compared with `O=C(c1ccoc1)N1CCO[C@@H]2CNC[C@@H]21`, `O=C(c1ccco1)N1CCO[C@@H]2CNC[C@@H]21` is lower in “Percent Effect” value: 113.2% for the first, 105.9% for the second.

Going from `Cn1nc(-c2ccccc2)cc1[C@H]1CN2CC[C@H]1C[C@@H]2CNS(C)(=O)=O` to `CNCc1cn(C[C@H]2CC3CCN2C[C@@H]3C(=O)Nc2ccccc2)nn1` (stereo not given in full), the “Percent Effect” value falls from 1.19% to -4.498%.

First: O=C1NC[C@H]2CN(C3CCOCC3)CCN12
Second: O=C(C1CCCCC1)N1CCO[C@@H]2CNC[C@@H]21
The “Percent Effect” value of the first is higher: -8.801% for the first, -9.765% for the second.

First: O=C(c1cccnc1)N1CCO[C@@H]2CNC[C@@H]21
Second: Cl.Cl.O=C(N[C@H]1CN[C@H]2CCCO[C@H]21)c1cccnc1
The “Percent Effect” value of the first is higher: 100.8% for the first, -6.399% for the second.

Compared with `O=C(O)C(F)(F)F.O=C(O)C(F)(F)F.O=C1CC2(CCN(Cc3cccnc3)C2)CN1c1cccc(F)c1` (stereo not given), `Fc1cccc(CN2C[C@@H]3CN(c4ncccn4)C[C@@H]3C2)c1.O=C(O)C(F)(F)F.O=C(O)C(F)(F)F` is higher in “Percent Effect” value: 15.74% for the first, 102.6% for the second.

First: O=C(O)C(F)(F)F.O=C(O)C(F)(F)F.O=C(O)C(F)(F)F.c1cncc(CN2CCO[C@@H]3CN(Cc4ccoc4)CC[C@@H]3C2)c1
Second: Cc1cccc(CN2C[C@@H]3CN(Cc4ccoc4)CCO[C@@H]3C2)n1.O=C(O)C(F)(F)F.O=C(O)C(F)(F)F.O=C(O)C(F)(F)F
The “Percent Effect” value of the first is higher: -22.75% for the first, -28.06% for the second.

Going from `Fc1cnc(N2C[C@H]3CN(Cc4cccc(F)c4)C[C@H]3C2)nc1.O=C(O)C(F)(F)F.O=C(O)C(F)(F)F` to `N#Cc1cccc(CN2C[C@@H]3CN(c4ncccn4)C[C@@H]3C2)c1.O=C(O)C(F)(F)F`, the “Percent Effect” value rises from 5.307% to 114.7%.

First: O=C(O)C(F)(F)F.c1cnc(N2CCO[C@@H]3CN(Cc4ccoc4)C[C@@H]3C2)nc1
Second: Cc1ccc(CN2C[C@@H]3CN(c4ncccn4)C[C@@H]3C2)cc1.O=C(O)C(F)(F)F
The “Percent Effect” value of the first is higher: 98.59% for the first, 6.326% for the second.

Compared with `Fc1cnccc1CN1CCC2(CCN2c2ncccn2)C1.O=C(O)C(F)(F)F` (stereo not given), `COCCN1CC[C@]2(CN(Cc3ccccn3)C[C@H]2C)C1=O.O=C(O)C(F)(F)F.O=C(O)C(F)(F)F` is lower in “Percent Effect” value: -1.377% for the first, -7.652% for the second.

Compared with `Cc1nnc([C@@H]2C[C@H]3CN(C4CCC4)C[C@H]3O2)[nH]1.O=C(O)C(F)(F)F`, `Cc1noc([C@@H]2C[C@H]3CN(Cc4cc(C)on4)C[C@H]3O2)n1.O=C(O)C(F)(F)F` is lower in “Percent Effect” value: 6.797% for the first, 5.383% for the second.

Compared with `CCN1C(=O)C2(CCCCC2)NC12CCSCC2`, `CC(C)CNC(=O)N1CCOC2(CCNCC2)C1` is higher in “Percent Effect” value: -2.409% for the first, -1.344% for the second.

Going from `CCCNC1(c2ccc(Cl)cc2)CCOCC1` to `CCOCCNC1(c2ccc(Cl)cc2)CCOCC1`, the “Percent Effect” value rises from -6.475% to -4.765%.

First: COCCNc1nc2c(c(NCc3cnc(C)c(C)c3)n1)CCNCC2
Second: Cc1csc([C@H]2C[C@@H]3CCN(Cc4cc(C)on4)C[C@H]3O2)n1
The “Percent Effect” value of the first is lower: 2.827% for the first, 115.5% for the second.

Going from `Cc1csc(CN2CC[C@H]3C[C@H](c4ccncn4)O[C@@H]3C2)n1` to `Cc1csc([C@@H]2C[C@@H]3CCN(Cc4cc(C)on4)C[C@H]3O2)n1`, the “Percent Effect” value rises from 0.9996% to 98.39%.

Going from `Cc1cc(CN2CC[C@H]3C(=O)N(c4ccsc4)CCO[C@H]3C2)no1.O=C(O)C(F)(F)F` to `Cc1cc(CN2C[C@@H]3CN(Cc4ccsc4)CCO[C@@H]3C2)no1`, the “Percent Effect” value rises from -15.71% to -0.7027%.

First: Cc1cc(CN2CC[C@@H]3O[C@@H](c4nnc(C)o4)C[C@H]3C2)no1
Second: Cc1cc(CN2C[C@@H]3COC[C@]3(c3nnc(C)o3)C2)no1
The “Percent Effect” value of the first is higher: 110.6% for the first, 12.18% for the second.

Compared with `Cc1cc(CN2CC[C@H]3C[C@H](C(=O)N(C)C)O[C@@H]3C2)no1`, `Cc1nnc([C@H]2CC[C@@H]3[C@@H](CCN3Cc3c(C)noc3C)O2)o1` is higher in “Percent Effect” value: -3.331% for the first, 0.6834% for the second.

Going from `Cc1nn(C)c(C)c1C(C(=O)O)N1CC=C(c2ccccc2)CC1` (stereo not given) to `O=C(CCc1ccsc1)N1CCC(C(=O)O)(c2ccccc2)CC1`, the “Percent Effect” value rises from -20.97% to 7.958%.

Compared with `O=C(O)C(F)(F)F.O=C(O)C(F)(F)F.c1cncc(CO[C@H]2CC[C@H]3[C@@H]2OCCN3C2CCOCC2)c1`, `Cc1ccc(CN2CCO[C@H]3[C@@H](OCc4cccnc4)CC[C@@H]32)o1.O=C(O)C(F)(F)F.O=C(O)C(F)(F)F` is higher in “Percent Effect” value: -9.441% for the first, 111.1% for the second.

Compared with `Cc1ccc(CN2CCO[C@@H]3[C@@H](OCc4cccnc4)CC[C@@H]32)o1`, `Cc1ccc(CN2CCO[C@H]3[C@H](OCc4cccnc4)CC[C@@H]32)o1.O=C(O)C(F)(F)F.O=C(O)C(F)(F)F` is higher in “Percent Effect” value: 103.6% for the first, 105.6% for the second.

Going from `c1ccc(O[C@H]2CC[C@H]3[C@H]2OCCN3Cc2nccs2)nc1` to `Cc1ncsc1CN1C[C@@H]2CN(Cc3cccnc3)CCO[C@@H]2C1`, the “Percent Effect” value falls from -6.34% to -8.283%.

First: CC[C@H](N)Cn1nc(-c2cccs2)oc1=O.Cl
Second: CC(NC(=O)CN1CCCC1=O)c1ccc(Cl)s1 (stereo not given)
The “Percent Effect” value of the first is higher: -4.464% for the first, -9.497% for the second.

Compared with `O=C(c1ccc2c(c1)COC2)N1CCC(Nc2ccccc2)CC1`, `O=C(c1ccc2c(c1)OCO2)N1CCC(C(=O)O)(c2ccccc2)CC1` is higher in “Percent Effect” value: 5.047% for the first, 117.1% for the second.

First: Oc1cccc(CN2C[C@H]3CC[C@@H]2CN(Cc2cccnc2)C3)c1
Second: Cc1ccc([C@]2(O)CC[C@H]3CN(Cc4cccnc4)C[C@H]32)nc1
The “Percent Effect” value of the first is lower: 8.491% for the first, 129.8% for the second.

Going from `COC(=O)N1C[C@H]2CC[C@@H]1CN(Cc1ccncc1)C2` to `Cc1ccc([C@]2(O)CC[C@H]3CN(Cc4ccncc4)C[C@H]32)nc1`, the “Percent Effect” value rises from -3.604% to 139.7%.

Going from `O=C1CO[C@H]2CN(Cc3cccnc3)C[C@H]2N1` to `C[C@@H]1CN(Cc2cccnc2)C[C@]1(C)O`, the “Percent Effect” value rises from 0.8904% to 104.9%.

Going from `COCCN1CC[C@]2(CN(Cc3cccnc3)C[C@H]2C)C1=O.O=C(O)C(F)(F)F.O=C(O)C(F)(F)F` to `C[C@@H]1CN(C2CCOC2)C[C@]12CCN(Cc1cccnc1)C2=O.O=C(O)C(F)(F)F.O=C(O)C(F)(F)F` (stereo not given in full), the “Percent Effect” value falls from 106.1% to -21.11%.
